# Among all 2,000 compounds or so, about 110 (5.5%) showed an effect of 50% or more. This excerpt belongs to a sample that is enriched for strong results.
# Target: Genome polyprotein (dengue virus type 2) (UniProt P29990)
# [1] = Thailand/16681/1984, Concentration 25.0 uM, Number of replicates 1.0
smiles,measurement,setting,value
CCn1ncc(-c2ccccc2C(=O)Nc2cnn(C)c2)c1F,inhibition,"Thailand/16681/1984, Concentration 49.5 uM, Number of replicates 2.0, Standard deviation 1.7362397615810676 %",-3.37%
same,inhibition,"Thailand/16681/1984, Concentration 99.01 uM, Number of replicates 2.0, Standard deviation 3.5632406540879202 %",-3.71%
same,inhibition,"Thailand/16681/1984, Concentration 198.0 uM, Number of replicates 2.0, Standard deviation 2.004108271976906 %",-1.89%
COc1c(Cl)cccc1NC(=O)C1CCN(c2ccc(C=O)cc2)CC1,inhibition,[1],13.9%
C[C@H]1CCC[C@H](C)N1CCNC(=O)C1CCN(c2ccc(C=O)cc2)CC1,inhibition,[1],12.4%
CNC(=O)c1cn(C[C@H]2CCCN2C(=O)c2cccc3ncsc23)nn1,inhibition,"Thailand/16681/1984, Concentration 49.5 uM, Number of replicates 2.0, Standard deviation 0.1358580059513503 %",0.293%
same,inhibition,"Thailand/16681/1984, Concentration 99.01 uM, Number of replicates 2.0, Standard deviation 0.18464096005398162 %",0.707%
same,inhibition,"Thailand/16681/1984, Concentration 198.0 uM, Number of replicates 2.0, Standard deviation 0.18359188284769695 %",0.879%
O=Cc1ccc(N2CCC(C(=O)NCc3ccc(Br)s3)CC2)cc1,inhibition,[1],12.4%
N#Cc1cccc(-c2nc3c(C(=O)NCc4ccccn4)cc(Cl)cc3[nH]2)c1,inhibition,"Thailand/16681/1984, Concentration 99.5 uM, Number of replicates 2.0, Standard deviation 0.024300186977441064 %",-1.93%
same,inhibition,"Thailand/16681/1984, Concentration 295.6 uM, Number of replicates 2.0, Standard deviation 0.2349015826654049 %",5.47%
O=C(Nc1ccc2c(c1)CNC2)c1cc(Cl)cc(C(F)(F)F)n1,inhibition,"Thailand/16681/1984, Concentration 99.5 uM, Number of replicates 2.0, Standard deviation 0.07984298981903766 %",98%
same,inhibition,"Thailand/16681/1984, Concentration 295.6 uM, Number of replicates 2.0, Standard deviation 0.03008678069059277 %",99.8%
Cc1cnccc1NC(=O)c1cccc(C(F)(F)F)n1,inhibition,"Thailand/16681/1984, Concentration 49.5 uM, Number of replicates 2.0, Standard deviation 0.6191824281934856 %",0.024%
same,inhibition,"Thailand/16681/1984, Concentration 99.01 uM, Number of replicates 2.0, Standard deviation 1.7542746720133946 %",-0.908%
same,inhibition,"Thailand/16681/1984, Concentration 198.0 uM, Number of replicates 2.0, Standard deviation 1.379232208237382 %",-0.988%
N#Cc1cccc(-c2nc3c(C(=O)Nc4ccc5c(c4)CNC5)cc(Cl)cc3[nH]2)c1,inhibition,"Thailand/16681/1984, Concentration 99.5 uM, Number of replicates 2.0, Standard deviation 0.0717454001083366 %",96.4%
same,inhibition,"Thailand/16681/1984, Concentration 295.6 uM, Number of replicates 2.0, Standard deviation 0.16315483385791593 %",93.6%
N#Cc1cccc(NC(=O)c2cccc(OCc3c(Cl)cccc3Cl)c2)c1,inhibition,"Thailand/16681/1984, Concentration 49.5 uM, Number of replicates 2.0, Standard deviation 0.9750482899240065 %",1.9%
same,inhibition,"Thailand/16681/1984, Concentration 99.01 uM, Number of replicates 2.0, Standard deviation 10.511808397875392 %",16.1%
same,inhibition,"Thailand/16681/1984, Concentration 198.0 uM, Number of replicates 2.0, Standard deviation 5.918696266313343 %",7%
Cn1ncc2c(C(=O)Nc3ccc4c(c3)CNC4)cc(-c3cccnc3)nc21,inhibition,"Thailand/16681/1984, Concentration 99.5 uM, Number of replicates 2.0, Standard deviation 0.6966055883154065 %",-0.716%
same,inhibition,"Thailand/16681/1984, Concentration 295.6 uM, Number of replicates 2.0, Standard deviation 0.8690208118243027 %",16.8%
CCCOc1ccc(NC(=O)C2CCN(c3ccc(C=O)cc3)CC2)cc1,inhibition,[1],0.636%
O=Cc1ccc(N2CCC(C(=O)N3CCN(C(c4ccc(F)cc4)c4ccc(F)cc4)CC3)CC2)cc1,inhibition,[1],1.35%
COc1cccc(Cn2ncc(C3CCNCC3)c2C)n1,inhibition,"Thailand/16681/1984, Concentration 49.5 uM, Number of replicates 2.0, Standard deviation 0.6865140838852157 %",-2.28%
same,inhibition,"Thailand/16681/1984, Concentration 99.01 uM, Number of replicates 2.0, Standard deviation 1.8857815426916016 %",-0.708%
same,inhibition,"Thailand/16681/1984, Concentration 198.0 uM, Number of replicates 2.0, Standard deviation 1.685903611817113 %",-0.083%
O=Cc1ccc(N2CCC(C(=O)NCCCn3nccc3C3CC3)CC2)cc1,inhibition,[1],15.6%
O=Cc1ccc(N2CCC(C(=O)Nc3cc(C(F)(F)F)ccn3)CC2)cc1,inhibition,[1],10.8%
Cc1cc(CO)c2cccc(Cc3cccc(NC(=O)c4nc(C5CCNCC5)oc4C)c3)c2n1,inhibition,"Thailand/16681/1984, Concentration 49.95 uM, Number of replicates 2.0, Standard deviation 2.427412589513284 %",-2.68%
same,inhibition,"Thailand/16681/1984, Concentration 99.9 uM, Number of replicates 2.0, Standard deviation 2.040383474434353 %",-3.1%
Cc1cc(CO)c2cccc(NC(=O)c3nc(C4CCNCC4)oc3C)c2n1,inhibition,"Thailand/16681/1984, Concentration 49.95 uM, Number of replicates 2.0, Standard deviation 36.17788639576005 %",67.7%
same,inhibition,"Thailand/16681/1984, Concentration 99.9 uM, Number of replicates 2.0, Standard deviation 0.36888000776056334 %",98.7%
Cc1cc(CO)c2cccc(C[C@H](NC(=O)c3nc(C4CCNCC4)oc3C)C(=O)O)c2n1,inhibition,"Thailand/16681/1984, Concentration 49.95 uM, Number of replicates 2.0, Standard deviation 0.8080216779744858 %",2.79%
same,inhibition,"Thailand/16681/1984, Concentration 99.9 uM, Number of replicates 2.0, Standard deviation 0.4573836691864076 %",10%
Cc1cc(CO)c2cccc(Cc3ccccc3NC(=O)c3nc(C4CCNCC4)oc3C)c2n1,inhibition,"Thailand/16681/1984, Concentration 49.95 uM, Number of replicates 2.0, Standard deviation 1.1742415452444355 %",3.36%
same,inhibition,"Thailand/16681/1984, Concentration 99.9 uM, Number of replicates 2.0, Standard deviation 2.967451033370285 %",69.9%
CNc1ccccc1C(=O)Nc1ccccc1Cc1cccc2c(CO)cc(C)nc12,inhibition,"Thailand/16681/1984, Concentration 49.95 uM, Number of replicates 2.0, Standard deviation 0.9187611737377075 %",-6.32%
same,inhibition,"Thailand/16681/1984, Concentration 99.9 uM, Number of replicates 2.0, Standard deviation 0.9402243720481833 %",-7.75%
Cc1cc(CO)c2cccc(NC(=O)c3nc(-c4ccccc4)oc3C(F)(F)F)c2n1,inhibition,"Thailand/16681/1984, Concentration 49.95 uM, Number of replicates 2.0, Standard deviation 3.021297847027803 %",28.1%
same,inhibition,"Thailand/16681/1984, Concentration 99.9 uM, Number of replicates 2.0, Standard deviation 2.6625533133971393 %",43.6%
Cc1nccc(Cn2cc(C3CCNCC3)c(C)n2)n1,inhibition,"Thailand/16681/1984, Concentration 49.5 uM, Number of replicates 2.0, Standard deviation 0.12424043789356491 %",-1.07%
same,inhibition,"Thailand/16681/1984, Concentration 99.01 uM, Number of replicates 2.0, Standard deviation 0.32682664095966646 %",-0.665%
same,inhibition,"Thailand/16681/1984, Concentration 198.0 uM, Number of replicates 2.0, Standard deviation 1.945197851645592 %",1.76%
CN(Cc1nc2ccccc2n1C)C(=O)C1CCN(c2ccc(C=O)cc2)CC1,inhibition,[1],14.9%
CNC(=O)c1cn(S(=O)(=O)c2ccc(Oc3ccccc3Cl)cc2)c2ccc(Cl)cc12,inhibition,"Thailand/16681/1984, Concentration 49.5 uM, Number of replicates 2.0, Standard deviation 1.1380993582408887 %",0.625%
same,inhibition,"Thailand/16681/1984, Concentration 99.01 uM, Number of replicates 2.0, Standard deviation 1.0406365412270837 %",4.48%
same,inhibition,"Thailand/16681/1984, Concentration 198.0 uM, Number of replicates 2.0, Standard deviation 0.5161930213749926 %",12.8%
CNC(=O)c1ccncc1NS(=O)(=O)c1ccc(Oc2ccccc2Cl)cc1,inhibition,"Thailand/16681/1984, Concentration 49.5 uM, Number of replicates 2.0, Standard deviation 3.023334340601001 %",-2.48%
same,inhibition,"Thailand/16681/1984, Concentration 99.01 uM, Number of replicates 2.0, Standard deviation 3.20078374174672 %",-0.672%
same,inhibition,"Thailand/16681/1984, Concentration 198.0 uM, Number of replicates 2.0, Standard deviation 2.339843576600017 %",2.95%

# — ChEMBL document CHEMBL5606460, “ASAP - DENV-2 NS2B-NS3 protease fluorescence single point” (2024)
